# Test results taken from the supplement of paper PMC8728848.
# Only a selection was taken, and the strongest signals are over-represented in it overall.
# How the values were obtained:
# Experiment in all cases: glycan array binding signal (z-score within array); higher = stronger binding
# Settings in all cases: glycan notation: IUPAC condensed, linker removed; mutation: F63H
# Gal(b1-6)Gal = molecular target: Gal(b1-6)Gal
# How it was run: (§1)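 Columns mapping to the same glycan were averaged after glycan names were converted to IUPAC-condensed notation. The data come from 3228 arrays in the Consortium for Functional Glycomics database, limited to those with an available protein sequence. Binding is reported as a within-array Z-score averaged across arrays of one protein sequence and across linkers.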
# Gal3S(b1-3)GlcNAc = molecular target: Gal3S(b1-3)GlcNAc
# How it was run: as §1
# [1] = molecular target: Gal3S(b1-3)[Fuc(a1-4)]GlcNAc
# How it was run: as §1
# Gal4S(b1-4)GlcNAc = molecular target: Gal4S(b1-4)GlcNAc
# How it was run: as §1
# GalNAc(b1-3)GlcNAc = molecular target: GalNAc(b1-3)GlcNAc
# How it was run: as §1
# [2] = molecular target: Glc(a1-6)Glc(a1-6)Glc(a1-6)Glc
# How it was run: as §1
# GlcA(b1-6)Gal = molecular target: GlcA(b1-6)Gal
# How it was run: as §1
# [3] = molecular target: GlcA3S(b1-3)Gal(b1-4)GlcNAc(b1-2)Man
# How it was run: as §1
# [4] = molecular target: GlcA3S(b1-3)Gal(b1-4)GlcNAc(b1-3)Gal(b1-4)Glc
# How it was run: as §1
# [5] = molecular target: GlcNAc(a1-4)Gal(b1-4)GlcNAc(b1-3)Gal(b1-4)GlcNAc
# How it was run: as §1
# [6] = molecular target: GlcNAc(b1-2)Man(a1-3)[GlcNAc(b1-4)][GlcNAc(b1-2)Man(a1-6)]Man(b1-4)GlcNAc(b1-4)[Fuc(a1-6)]GlcNAc
# How it was run: as §1
# GlcNAc(b1-3)Gal(b1-4)Glc = molecular target: GlcNAc(b1-3)Gal(b1-4)Glc
# How it was run: as §1
# [7] = molecular target: GlcNAc(b1-3)Gal(b1-4)GlcNAc(b1-3)Gal(b1-4)GlcNAc(b1-2)[GlcNAc(b1-3)Gal(b1-4)GlcNAc(b1-3)Gal(b1-4)GlcNAc(b1-6)]Man(a1-6)[GlcNAc(b1-3)Gal(b1-4)GlcNAc(b1-3)Gal(b1-4)GlcNAc(b1-2)Man(a1-3)]Man(b1-4)GlcNAc(b1-4)[Fuc(a1-6)]GlcNAc
# How it was run: as §1
# [8] = molecular target: GlcNAc(b1-3)Gal(b1-4)GlcNAc(b1-3)Gal(b1-4)GlcNAc(b1-3)Gal(b1-4)GlcNAc(b1-2)Man(a1-3)[GlcNAc(b1-3)Gal(b1-4)GlcNAc(b1-3)Gal(b1-4)GlcNAc(b1-3)Gal(b1-4)GlcNAc(b1-2)Man(a1-6)]Man(b1-4)GlcNAc(b1-4)[Fuc(a1-6)]GlcNAc
# How it was run: as §1
# [9] = molecular target: GlcNAc(b1-3)Gal(b1-4)GlcNAc(b1-3)Gal(b1-4)GlcNAc(b1-3)Gal(b1-4)GlcNAc(b1-3)Gal(b1-4)GlcNAc(b1-2)[GlcNAc(b1-3)Gal(b1-4)GlcNAc(b1-3)Gal(b1-4)GlcNAc(b1-3)Gal(b1-4)GlcNAc(b1-3)Gal(b1-4)GlcNAc(b1-6)]Man(a1-6)[GlcNAc(b1-3)Gal(b1-4)GlcNAc(b1-3)Gal(b1-4)GlcNAc(b1-3)Gal(b1-4)GlcNAc(b1-3)Gal(b1-4)GlcNAc(b1-2)Man(a1-3)]Man(b1-4)GlcNAc(b1-4)[Fuc(a1-6)]GlcNAc
# How it was run: as §1
# [10] = molecular target: GlcNAc(b1-3)Gal(b1-4)GlcNAc(b1-3)[GlcNAc(b1-3)Gal(b1-4)GlcNAc(b1-3)]GalNAc
# How it was run: as §1
# GlcNAc(b1-3)Man = molecular target: GlcNAc(b1-3)Man
# How it was run: as §1
# [11] = molecular target: GlcNAc(b1-3)[GlcNAc(b1-4)][GlcNAc(b1-6)]GlcNAc
# How it was run: as §1
# [12] = molecular target: GlcNAc(b1-3)[GlcNAc(b1-6)]GalNAc
# How it was run: as §1
# Kdn(a2-3)Gal(b1-3)GlcNAc = molecular target: Kdn(a2-3)Gal(b1-3)GlcNAc
# How it was run: as §1
# [13] = molecular target: Man(a1-2)Man(a1-2)Man(a1-6)[Man(a1-3)]Man
# How it was run: as §1
# Man(a1-2)Man(a1-3)Man = molecular target: Man(a1-2)Man(a1-3)Man
# How it was run: as §1
# [14] = molecular target: Neu5Ac(a2-3)Gal(b1-3)GalNAc(b1-4)Gal(b1-4)Glc
# How it was run: as §1
# [15] = molecular target: Neu5Ac(a2-3)Gal(b1-3)GlcNAc
# How it was run: as §1
# [16] = molecular target: Neu5Ac(a2-3)Gal(b1-3)[Fuc(a1-4)]GlcNAc(b1-3)Gal(b1-4)[Fuc(a1-3)]GlcNAc
# How it was run: as §1
# [17] = molecular target: Neu5Ac(a2-3)Gal(b1-3)[GlcNAc(b1-6)]GalNAc
# How it was run: as §1
# [18] = molecular target: Neu5Ac(a2-3)Gal(b1-4)GlcNAc(b1-2)[Neu5Ac(a2-3)Gal(b1-4)GlcNAc(b1-4)]Man(a1-3)[GlcNAc(b1-4)][Neu5Ac(a2-3)Gal(b1-4)GlcNAc(b1-4)Man(a1-6)]Man(b1-4)GlcNAc(b1-4)GlcNAc
# How it was run: as §1
# [19] = molecular target: Neu5Ac(a2-3)Gal(b1-4)GlcNAc(b1-2)[Neu5Ac(a2-3)Gal(b1-4)GlcNAc(b1-6)]Man(a1-6)[Neu5Ac(a2-3)Gal(b1-4)GlcNAc(b1-2)Man(a1-3)][GlcNAc(b1-4)]Man(b1-4)GlcNAc(b1-4)GlcNAc
# How it was run: as §1
# [20] = molecular target: Neu5Ac(a2-3)Gal(b1-4)GlcNAc(b1-6)[Gal(b1-3)]GalNAc
# How it was run: as §1
# [21] = molecular target: Neu5Ac(a2-6)Gal(b1-4)GlcNAc(b1-2)Man(a1-3)[GlcNAc(b1-2)Man(a1-6)]Man(b1-4)GlcNAc(b1-4)GlcNAc
# How it was run: as §1
binder,measurement,setting,value
"AAL (Agrocybe aegerita), Q6WY08 (protein) MQGVNIYNISAGTSVDLAAPVTTGDIVTFFSSALNLNAGAGNPNNTTLNLFAENGAYLLHIAHRLQENVIIFNSRQPDGPWLVEQRVSDVANQFAGIDGKAMVTVFDHGDKYQVVINEKTVIQYTKQISGLTLSLSYNATEETSIFSTVVEAVTYTGLALEHHHHHH",glycan array binding signal (z-score),Gal(b1-6)Gal,-0.264
same,glycan array binding signal (z-score),Gal3S(b1-3)GlcNAc,-0.185
same,glycan array binding signal (z-score),[1],-0.366
same,glycan array binding signal (z-score),Gal4S(b1-4)GlcNAc,-0.569
same,glycan array binding signal (z-score),GalNAc(b1-3)GlcNAc,-0.08
same,glycan array binding signal (z-score),[2],-0.408
same,glycan array binding signal (z-score),GlcA(b1-6)Gal,0.43
same,glycan array binding signal (z-score),[3],14.9
same,glycan array binding signal (z-score),[4],12.7
same,glycan array binding signal (z-score),[5],-0.067
same,glycan array binding signal (z-score),[6],-0.109
same,glycan array binding signal (z-score),GlcNAc(b1-3)Gal(b1-4)Glc,1.42
same,glycan array binding signal (z-score),[7],0.909
same,glycan array binding signal (z-score),[8],0.906
same,glycan array binding signal (z-score),[9],0.818
same,glycan array binding signal (z-score),[10],0.58
same,glycan array binding signal (z-score),GlcNAc(b1-3)Man,-0.511
same,glycan array binding signal (z-score),[11],-0.568
same,glycan array binding signal (z-score),[12],-0.374
same,glycan array binding signal (z-score),Kdn(a2-3)Gal(b1-3)GlcNAc,-0.066
same,glycan array binding signal (z-score),[13],-0.576
same,glycan array binding signal (z-score),Man(a1-2)Man(a1-3)Man,-0.172
same,glycan array binding signal (z-score),[14],0.045
same,glycan array binding signal (z-score),[15],-0.26
same,glycan array binding signal (z-score),[16],-0.137
same,glycan array binding signal (z-score),[17],0.214
same,glycan array binding signal (z-score),[18],-0.283
same,glycan array binding signal (z-score),[19],1.54
same,glycan array binding signal (z-score),[20],0.404
same,glycan array binding signal (z-score),[21],-0.73
